# Measured values taken from PubChem BioAssay AID2283134 (EPA ToxCast).
# Records with an inconclusive call do not appear. The source made the active and inactive calls. How the source made its calls: active means hit-call score of the fitted dose curve at least 0.9, where 1 is the maximum; inconclusive means response in the unintended direction; inactive means score below 0.9.
# Target: human Checkpoint Kinase 1 (CHK1), CHEK1 (gene 1111) (UniProt O14757)
# Assay: NVS_ENZ_hCHK1: NovaScreen (NVS) Enzymatic Assay for human Checkpoint Kinase 1 (CHK1)
# Description: NVS_ENZ_hCHK1 is a biochemical, single-readout assay that uses extracted gene-proteins in a cell-free assay. Measurements were taken 1 hour after chemical dosing in a 96-well plate.NVS_ENZ_hCHK1 is one of one assay component(s) measured or calculated from the NVS_ENZ_hCHK1 assay. It is designed to make measurements of enzyme activity, a form of enzyme reporter, as detected with fluorescence intensity signals by Fluorescence and electrophoretic mobility shift technology.Data from the assay component NVS_ENZ_hCHK1 was analyzed into 1 assay endpoint. This assay endpoint, NVS_ENZ_hCHK1, was analyzed in the positive analysis fitting direction relative to DMSO as the negative control and baseline of activity. Using a type of enzyme reporter, loss-of-signal activity can be used to understand changes in the enzymatic activity as they relate to the gene CHEK1. Furthermore, this assay endpoint can be referred to as a primary readout, because this assay has produced multiple assay endpoints where this one serves a enzymatic activity function. To generalize the intended target to other relatable targets, this assay endpoint is annotated to the kinase intended target family, where the subfamily is serine/threonine kinase. […]
# human Checkpoint Kinase 1 (CHK1), CHEK1 (gene 1111), sequence (O14757 whole entry, looked up): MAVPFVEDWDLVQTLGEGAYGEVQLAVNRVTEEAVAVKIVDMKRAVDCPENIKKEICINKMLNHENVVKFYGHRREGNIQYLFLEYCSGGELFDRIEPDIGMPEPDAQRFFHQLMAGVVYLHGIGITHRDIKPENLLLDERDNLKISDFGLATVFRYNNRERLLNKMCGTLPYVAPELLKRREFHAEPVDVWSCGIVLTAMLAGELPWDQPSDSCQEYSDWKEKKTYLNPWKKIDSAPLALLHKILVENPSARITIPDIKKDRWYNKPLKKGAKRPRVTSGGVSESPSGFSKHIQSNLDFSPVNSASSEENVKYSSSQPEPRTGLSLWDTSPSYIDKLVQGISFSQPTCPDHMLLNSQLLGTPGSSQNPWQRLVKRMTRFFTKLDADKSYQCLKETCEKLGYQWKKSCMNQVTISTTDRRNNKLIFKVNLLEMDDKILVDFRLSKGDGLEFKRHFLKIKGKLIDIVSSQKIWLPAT
row,SMILES,outcome
1,N#Cc1c(Cl)c(Cl)c(Cl)c(C#N)c1Cl,inactive
